Some test systems named below: RPMI-8226 leukemia; OVCAR-8 ovarian; OVCAR-5 ovarian; OVCAR-4 ovarian; SK-OV-3 ovarian; IGROV1 ovarian; OVCAR-3 ovarian; NCI/ADR-RES ovarian; T-47D breast; BT-549 breast; MDA-MB-435 melanoma; MCF7 breast; HCT-116 colon; KM12 colon; HS 578T breast; SW-620 colon; HCC-2998 colon.
Holding throughout (test): NCI-60 one-dose screen, 48 h (100 = growth as untreated, 0 = no growth, -100 = all killed)
What all share (details): 10 µM

Our source for the growth values is PubChem BioAssay (NCI).

The panel holds about 83,000 compounds, 20% with a hit somewhere; the sample as a whole holds those more often.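 Note: values are percent growth. 100 is the growth of untreated cells, values between 100 and 0 indicate rising inhibition; between -100 and 0 indicates cell death.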 Values without a mark were called inactive. Calls of active or inactive are those of the source. How the source made its calls: active means growth percent below 10; inactive means the rest.

Consider `O=C(C[n+]1ccccc1)c1ccc2ccccc2c1`, for which the growth with RPMI-8226 leukemia is 93.4%; with OVCAR-8 ovarian, 89%; with OVCAR-5 ovarian, 75.9%; in the assay with OVCAR-4 ovarian, 86.3%; in the assay with SK-OV-3 ovarian, 101%; in the assay on IGROV1 ovarian it was 105%. Moreover, the growth in the assay with OVCAR-3 ovarian was 95%; in the assay on NCI/ADR-RES ovarian, 92%; in the assay with T-47D breast, 87.2%; with BT-549 breast, 100%; in the assay with MDA-MB-435 melanoma, 102%; in the assay with MCF7 breast it was 98.1%. Moreover, the growth with HCT-116 colon was 91.2%; with KM12 colon, 93.1%.

As for `O=C(Nc1nc2ccccc2s1)Nc1ccc([N+](=O)[O-])cc1Cl`, the growth is 36.9% in the assay with RPMI-8226 leukemia; -26.4% (active) in the assay with OVCAR-8 ovarian; 105% with OVCAR-5 ovarian; -45.6% (active) in the assay on OVCAR-4 ovarian; 63.9% in the assay with SK-OV-3 ovarian; 38.1% in the assay on OVCAR-3 ovarian. In addition, the growth is 70.7% with HS 578T breast; 14.4% in the assay with NCI/ADR-RES ovarian; 61.7% with T-47D breast; 16.2% in the assay on BT-549 breast; 40.4% in the assay with MDA-MB-435 melanoma; 95.6% in the assay on SW-620 colon. Also, the growth in the assay on MCF7 breast was 74.3%; in the assay on HCT-116 colon, 18.7%; in the assay with HCC-2998 colon, 76.1%; with KM12 colon, -32.4% (active).

Consider `CCN(CCCCCCN1CC(=O)N(CCCCCCN(CC)Cc2ccccc2OC)CC1=O)Cc1ccccc1OC`, for which the growth in the assay with RPMI-8226 leukemia was 30.3%; in the assay on OVCAR-8 ovarian it was 86.7%; in the assay on OVCAR-5 ovarian it was 68.9%; with OVCAR-4 ovarian, 77.1%; in the assay with SK-OV-3 ovarian it was 102%; in the assay on IGROV1 ovarian it was 61.1%. Moreover, the growth is 59.5% in the assay with OVCAR-3 ovarian; 70.9% in the assay with NCI/ADR-RES ovarian; 90.8% with T-47D breast; 87.8% with BT-549 breast; 85.9% in the assay with MDA-MB-435 melanoma; 83.6% in the assay with MCF7 breast. Moreover, the values for the growth in the assay with HCT-116 colon and in the assay with KM12 colon were 37.6% and 65.5%, respectively.

Regarding `COc1cc([C@@H]2c3cc4c(cc3C(Br)[C@H]3COC(=O)[C@H]23)OCO4)cc(OC)c1OC` (some centres not stated), the growth was -25.8% (active) with RPMI-8226 leukemia; -27.5% (active) in the assay with OVCAR-8 ovarian; 24.7% in the assay with OVCAR-5 ovarian; 17.3% in the assay on OVCAR-4 ovarian; -18.4% (active) in the assay on SK-OV-3 ovarian; -21% (active) in the assay on IGROV1 ovarian. Also, the growth with OVCAR-3 ovarian was -81.5% (active); in the assay with NCI/ADR-RES ovarian it was -45.9% (active); with T-47D breast it was 31.3%; in the assay on BT-549 breast, -12.7% (active); in the assay on MDA-MB-435 melanoma it was -42% (active); in the assay with MCF7 breast it was -10.4% (active). Moreover, the growth in the assay on HCT-116 colon was -34.7% (active); in the assay on KM12 colon, -81.3% (active).

As for `COc1cc(-c2cc(/C=C/C(=O)c3ccc(F)c(F)c3)[nH]n2)cc(OC)c1OC`, the growth is 22.6% with RPMI-8226 leukemia; 58.1% in the assay with OVCAR-8 ovarian; 76% with OVCAR-5 ovarian; 40.1% with OVCAR-4 ovarian; 73.1% in the assay on IGROV1 ovarian; 49.6% in the assay on OVCAR-3 ovarian. Besides, the growth with HS 578T breast is 61.3%; in the assay on NCI/ADR-RES ovarian it was 63.5%; in the assay on T-47D breast it was 53.6%; in the assay on BT-549 breast, 94.2%; in the assay on MDA-MB-435 melanoma, 51.7%; in the assay on SW-620 colon, 67.2%. Further, the growth in the assay with MCF7 breast was 48.3%; in the assay on HCT-116 colon, 29.3%; in the assay on HCC-2998 colon it was 87.1%; with KM12 colon, 41%.

Turning to `CC/C(=N\N=C(/CC)c1ccc(Br)cc1)c1ccc(Br)cc1`, the growth in the assay with RPMI-8226 leukemia was 93.9%; in the assay on OVCAR-8 ovarian, 116%; in the assay with OVCAR-5 ovarian, 92.4%; with OVCAR-4 ovarian it was 93.7%; in the assay with SK-OV-3 ovarian, 100%; in the assay with IGROV1 ovarian, 79.5%. Moreover, the growth in the assay on HS 578T breast is 110%; with NCI/ADR-RES ovarian it was 105%; in the assay on T-47D breast it was 83%; in the assay on BT-549 breast, 91.1%; with MDA-MB-435 melanoma it was 106%; in the assay on SW-620 colon, 102%. The growth in the assay on MCF7 breast was 90.9%; in the assay on HCT-116 colon it was 78.1%; with HCC-2998 colon, 99.4%; in the assay with KM12 colon it was 99.5%.

On to `N#CCCN1C/C(=C/c2ccc(Cl)cc2)C(=O)/C(=C/c2ccc(Cl)cc2)C1`, for which the growth is -15.5% (active) with RPMI-8226 leukemia; -22% (active) in the assay on OVCAR-8 ovarian; 4.05% (active) in the assay on OVCAR-5 ovarian; 8.18% (active) with OVCAR-4 ovarian; -66.7% (active) with IGROV1 ovarian; -48.6% (active) in the assay with OVCAR-3 ovarian. Also, the growth with HS 578T breast was -9.16% (active); in the assay with NCI/ADR-RES ovarian it was 11.1%; with T-47D breast, 8.7% (active); in the assay with BT-549 breast, -24.5% (active); with MDA-MB-435 melanoma, -66.5% (active); in the assay on SW-620 colon, -48.4% (active). The results for the growth in the assay on MCF7 breast, in the assay on HCT-116 colon and in the assay on HCC-2998 colon were -10.2% (active), -54.5% (active) and -84.6% (active), respectively.

Take `COc1ccc(/C(=C2\O[C@@H]([C@H]3COC(C)(C)O3)[C@H]3OC(C)(C)O[C@@H]23)c2cc(OC)c(OC)c(OC)c2)cc1O`: the growth in the assay on RPMI-8226 leukemia was 63.7%; with OVCAR-8 ovarian, 68.3%; in the assay on OVCAR-5 ovarian, 95.4%; in the assay with OVCAR-4 ovarian, 99.2%; in the assay with SK-OV-3 ovarian, 38%; in the assay on OVCAR-3 ovarian, 48%. The growth in the assay with HS 578T breast is -22.2% (active); in the assay on NCI/ADR-RES ovarian it was 10.1%; in the assay on T-47D breast, 121%; in the assay on BT-549 breast, 57.7%; with MDA-MB-435 melanoma, -44.7% (active); in the assay on SW-620 colon, 15.4%. Further, the growth in the assay on HCT-116 colon is 54%; with HCC-2998 colon, 102%; in the assay with KM12 colon, 26.7%.

For `Cc1ccc(-c2nc(/C=C3/C(=O)N(C)c4ccc(F)cc43)c3ccccn23)cc1`, the growth in the assay with RPMI-8226 leukemia was 115%; with OVCAR-8 ovarian, 99.3%; in the assay with OVCAR-5 ovarian it was 106%; in the assay on OVCAR-4 ovarian, 114%; in the assay on SK-OV-3 ovarian, 105%; in the assay with OVCAR-3 ovarian, 112%. For the same molecule, the growth is 107% with HS 578T breast; 105% in the assay on NCI/ADR-RES ovarian; 109% with T-47D breast; 99.9% in the assay on BT-549 breast; 111% in the assay on MDA-MB-435 melanoma; 105% with SW-620 colon. Further, the growth with MCF7 breast is 78.6%; in the assay on HCT-116 colon, 89.3%; in the assay on HCC-2998 colon, 104%; with KM12 colon, 101%.

In the case of `COc1ccc2nc3ccccc3c(NCCNCC(C)O)c2c1` (configuration not stated), the growth is -1.19% (active) in the assay with RPMI-8226 leukemia; -2.99% (active) in the assay with OVCAR-8 ovarian; 1.61% (active) in the assay on OVCAR-5 ovarian; 11.8% in the assay on OVCAR-4 ovarian; -3.44% (active) with SK-OV-3 ovarian; 4.2% (active) in the assay on IGROV1 ovarian. The growth in the assay on HS 578T breast is 28.4%; in the assay on NCI/ADR-RES ovarian, 73.6%; in the assay with T-47D breast, -3.73% (active); in the assay on BT-549 breast, 30.9%; with MDA-MB-435 melanoma, 1.44% (active); in the assay on SW-620 colon, 0.102% (active). The growth with MCF7 breast is 4.08% (active); in the assay on HCT-116 colon, 0.194% (active); in the assay on HCC-2998 colon, -11.8% (active); with KM12 colon, 9.48% (active).
